Assay results published in PubChem BioAssay AID1850 (Southern Research Specialized Biocontainment Screening …, 2009).
Screen size: about 310,000 compounds; about 1,000 (0.32%) were called active. The list is a sample of the results. Measured potencies and affinities stand elsewhere. A number with no mark means an inactive call. How the calls were made is not given here.

Test: PhoP regulon inhibitors, Salmonella typhi PhoP promoter GFP reporter, confirmatory (AID 1850);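 further: 0% = induced wells with vehicle and 100% = uninduced wells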
Conditions: fluorescence, 4 h, at 50 µM, stronger effect = higher value

Row | SMILES | inhibition [%]
1 | COc1ccccc1N1CCN(C(=O)Cn2nc(C(F)(F)F)c3c2CCC3)CC1 | -10.5
2 | COc1cccc(C(=O)Nc2ccc(NC(=O)Cc3ccccc3)cc2)c1 | -3.24
3 | CC(CC12CC3CC(CC(C3)C1)C2)NCc1ccccc1O (stereo not given) | 0.38
4 | CC(NCc1ccncc1)C12CC3CC(CC(C3)C1)C2 (stereo not given) | 2.47
5 | NS(=O)(=O)c1cccc(NC(=O)CC23CC4CC(C2)CC(CC(=O)Nc2cccc(S(N)(=O)=O)c2)(C4)C3)c1 | 4.03
6 | c1ccc(-c2nc(NC3CCCC3)c3ccccc3n2)cc1 | 3.11
7 | c1ccc(CN2CCC(Nc3ncnc4sccc34)CC2)cc1 | -4.42
8 | c1ccc(CNc2nc(-c3cccs3)nc3ccccc23)cc1 | -0.13
9 | c1ccc(CN2CCC(Nc3nc(-c4cccnc4)nc4ccccc34)CC2)cc1 | 1.57
10 | O=C1N(CN2CCC3(CC2)OCCO3)c2ccccc2C12OCCCO2 | 1.71
11 | Cc1ccc(NC(=O)N2CCN(c3ncccc3C(F)(F)F)CC2)cc1 | 1.6
12 | C=CCNC(=O)C1CC(=O)N(c2ccc(OCc3ccccc3Cl)cc2)C1 (stereo not given) | 0.85
13 | COc1ccc(C2NC(=O)Cc3cc(OC)c(OC)cc32)cc1OC (stereo not given) | -3.77
14 | Nc1ccc(C(=O)OCc2nc3c(ccc4ccccc43)[nH]2)cc1 | 0.78
15 | Cc1cccc(OCc2nc(C#N)c(NCCN(C)C)o2)c1 | -1.98
16 | CN(C)CCNc1oc(COc2ccc(Cl)cc2)nc1C#N | 8.61
17 | Cc1ccc(S(=O)(=O)N2CCCC(C(=O)NCCc3ccc(S(N)(=O)=O)cc3)C2)cc1 (stereo not given) | -14.1
18 | COc1ccc(-c2cc(C(=O)N(C)Cc3ccccc3F)c3ccccc3n2)cc1OC | -13.2
19 | CCCn1nnc(NC(=S)NC(=O)/C=C/c2ccco2)n1 | -16
20 | CC1=NN(c2nc3ccccc3[nH]2)C(=O)/C1=C/N(C)C | -13.6
21 | Cc1nn(-c2nc3ccccc3[nH]2)c(=O)c2ccccc12 | -19.2
22 | CN1CC(C(=O)c2ccc(F)cc2)C(c2c(F)cccc2Cl)C1 (stereo not given) | 7.43

Row | SMILES | inhibition [%]
23 | CCOC(=O)c1ccccc1NC(=O)CSc1nnc(C(C)C)n1CC | 1.44
24 | CC(C)C[C@H](NC(=O)NCc1ccccc1Cl)C(=O)O | 2.59
25 | Cc1ccc2c(c1)c1c(n2CC(O)CN2CCCCCC2)CCCC1 (stereo not given) | -2.65
26 | Cc1ccc2c(c1)c1c(n2CC(O)CNC(CO)(CO)CO)CCCC1 (stereo not given) | -13.1
27 | Cc1ccc2c(c1)c1c(n2CC(O)CN2CCOCC2)CCCC1 (stereo not given) | 5.45
28 | Cc1ccc2c(c1)c1c(n2CC(O)CNC2CCCC2)CCCC1 (stereo not given) | 14.4
29 | Cc1cc(C(=O)COC(=O)c2ccc(N)cc2)c(C)n1-c1c(C)n(C)n(-c2ccccc2)c1=O | -9.39
30 | CSc1nc(N2CCOCC2)cc(N2CCOCC2)n1 | 2.38
31 | COc1ccc(Br)c(C(=O)NC2CCCC2)c1 | 2.12
32 | CCC(CC)C(=O)NCc1ccc(OC)cc1 | 22.8
33 | O=C1CN(C(=O)/C=C/c2cccc(Cl)c2)c2ccccc2N1 | 8.09
34 | O=C(CS(=O)(=O)c1ccc(F)cc1)NCc1ccccc1 | -1.23
35 | Cc1ccc(-c2nn(-c3ccccc3)cc2CSC(=N)N)cc1 | 17.4
36 | OCc1cn(-c2ccccc2)nc1-c1ccc(-c2nn(-c3ccccc3)cc2CO)cc1 | -10.8
37 | CNC(=O)NC(=O)COC(=O)c1ccccc1OCc1ccccc1 | 0.41
38 | C/C(=N/Nc1ccnc2cc(Cl)ccc12)c1ccc(O)cc1 | -22.6
39 | CC(=O)N1CCC(=NNc2ccnc3cc(Cl)ccc23)CC1 | 0.99
40 | Oc1ccc(Nc2ccnc3cc(Cl)ccc23)cc1 | -4.09
41 | Oc1ccc(/C=N/Nc2ccnc3cc(Cl)ccc23)c(O)c1 | -3.01
42 | C/C(=N\Nc1cccc2cccnc12)c1ccc(N)cc1 | 10.3
43 | CCOC(=O)N1CCN(c2ccnc3cc(Cl)ccc23)CC1 | -0.34
44 | Cc1noc(C)c1C(=O)NCCC1=CCCCC1 | 1.2

Row | SMILES | inhibition [%]
45 | Cn1nnnc1SCCNC(=O)C1CCC(=O)N(Cc2ccc(Cl)cc2)C1 (stereo not given) | -10.8
46 | COc1ccc(NC(=O)C2CC(c3ccc(Cl)cc3)=NO2)cc1 (stereo not given) | 7.66
47 | Cc1ccc(OCC(O)CNC(C)c2ccccc2)cc1C (stereo not given) | -6.36
48 | CC(C)c1ccc(OCC(O)CNC(C)c2ccccc2)cc1 (stereo not given) | 1.07
49 | COc1cccc(OCC(O)CNC(C)c2ccccc2)c1 (stereo not given) | 6.91
50 | NCC(O)COCCC12CC3CC(CC(C3)C1)C2 (stereo not given) | -0.98
51 | COc1ccc(OCC(O)CNC(C)c2ccccc2)cc1 (stereo not given) | 1.46
52 | CC(NCC(O)COCc1ccc(Cl)cc1)c1ccccc1 (stereo not given) | -6.47
53 | O=C(CCC1CCCN(C(=O)c2cccc(F)c2)C1)N1CCN(c2ccccn2)CC1 (stereo not given) | -7.6
54 | O=C(CCNS(=O)(=O)c1ccccc1)OCC(=O)c1ccc(Br)cc1 | -3.69
55 | COc1ccc(C2N(c3ccccc3)CCN2c2ccccc2)cc1O | -8.63
56 | COc1ccccc1Cn1c(CCCO)nc2ccccc21 | 1.55
57 | Oc1ccc(Cl)cc1CNn1cnnc1 | 9.93
58 | Oc1ccc(Cl)cc1CNCc1ccc(Cl)cc1 | 12.4
59 | CCOc1ccc(S(=O)(=O)NC(C)C(=O)NCc2ccccn2)cc1 (stereo not given) | -3.4
60 | COc1ccc(/C=C/C2=CCN(C)CC2)cc1 | 17.2
61 | OC(CN1CC=C(/C=C/c2ccc(Br)cc2)CC1)c1ccccc1 (stereo not given) | -9.93
62 | CCOc1ccc(S(=O)(=O)N2CCN(C(=O)c3ccncc3)CC2)cc1 | -2.75
63 | CC1CN(C(=O)CCC(=O)NCc2ccccc2)c2ccccc2S1 (stereo not given) | 6.38
64 | OC(CNCC1CCCO1)Cn1c2ccccc2c2ccccc21 (stereo not given) | 14.3
65 | OC(CNCC1CCCO1)Cn1c2ccc(Br)cc2c2cc(Br)ccc21 (stereo not given) | -0.49
